± gives the standard deviation.
Columns and labels:
Settings in all cases: modulator concentration 10 µM
[1] = tested on: RAW-Dual (murine macrophage reporter line); assay: NF-kB reporter (SEAP) activity fold change vs agonist alone; higher = enhanced NF-kB activity
In short: (§1)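 RAW-Dual murine macrophage reporter cells were seeded at 50 000 per well in 384-well plates and pre-incubated 1 hour at 37 °C with compound pin-transferred to 10 μM final. After 1 hour, a PRR agonist was added and cells incubated overnight. Supernatant NF-κB (SEAP, QUANTI-Blue, 620 nm absorbance) and IRF (Lucia luciferase, QUANTI-Luc, luminescence) signals were divided by the mean agonist-only control on the same plate to give fold change. Two replicate plates were averaged, with errors by propagation.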

[2] = tested on: RAW-Dual (murine macrophage reporter line); assay: IRF reporter (Lucia luciferase) activity fold change vs agonist alone; higher = enhanced IRF activity
In short: as §1

[3] = tested on: RAW-Dual (murine macrophage reporter line); assay: viability score (confluency relative to resting cells, overnight) (fraction); higher = more viable, active = viable (0.7 or more)
In short: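 A compound met the cutoff when both of two confluency masks exceeded 70% of resting cells. Those masks were made with IncuCyte software from IncuCyte images of RAW-Dual macrophages treated overnight at 10 μM final. This is the basis of the viability score, which is confluency relative to resting cells.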

[4] = agonist: CpG ODN 1826 0.5 ug/mL

Compound | NF-kB reporter [1, 4] | NF-kB reporter ([1]; agonist: LPS 0.1 ug/mL) | NF-kB reporter ([1]; agonist: MPLA […]) | IRF reporter ([2]; agonist: 3'3'-cGAMP 10 ug/mL) | IRF reporter ([2]; agonist: LPS 0.1 ug/mL) | IRF reporter ([2]; agonist: MPLA […]) | viability score [3]
COC(=O)COc1ccc2oc(=O)cc(-c3cc4cccc(OC)c4o3)c2c1 | 0.858 ± 0.065 | 1.06 ± 0.12 | 1.05 ± 0.025 | 0.928 ± 0.052 | 0.872 ± 0.084 | 1.04 ± 0.086 | 0.992 (active)
Cc1ccc(N2CC(C(=O)NCC3CCCO3)CC2=O)cc1 (centres undefined) | 1.02 ± 0.082 | 0.97 ± 0.099 | 1.03 ± 0.037 | 1.03 ± 0.22 | 1.05 ± 0.051 | 1.17 ± 0.076 | 1 (active)
CC(C)N(C)CCOC(=O)C(C)(c1ccccc1)c1ccccc1 | 0.583 ± 0.047 | 1.03 ± 0.068 | 0.957 ± 0.11 | 0.902 ± 0.069 | 1.09 ± 0.12 | 0.965 ± 0.17 | 0.322 (inactive)
CN(c1ccccc1)c1nnc(C(C)(C)C)c(=O)[nH]1 | 1.05 ± 0.079 | 0.951 ± 0.076 | 1.01 ± 0.048 | 1.03 ± 0.039 | 0.908 ± 0.11 | 0.863 ± 0.24 | 0.994 (active)
COc1ccc(OC)c(C2CC(c3ccc(Cl)cc3)=NN2S(C)(=O)=O)c1 (centres undefined) | 0.853 ± 0.073 | 0.897 ± 0.09 | 1.04 ± 0.12 | 0.829 ± 0.068 | 1.15 ± 0.22 | 1.19 ± 0.43 | 0.986 (active)
CN1CCN(S(=O)(=O)c2ccc(-c3ccc(S(=O)(=O)N4CCN(C)CC4)cc3)cc2)CC1 | 0.865 ± 0.048 | 1.06 ± 0.074 | 0.955 ± 0.06 | 1.04 ± 0.043 | 1.45 ± 0.15 | 1.1 ± 0.098 | 0.999 (active)
O=[N+]([O-])c1cc(C(O)(C(F)(F)F)C(F)(F)F)cc([N+](=O)[O-])c1Cl | 1.07 ± 0.085 | 1.03 ± 0.072 | 0.972 ± 0.091 | 0.706 ± 0.029 | 1.22 ± 0.17 | 0.97 ± 0.085 | 0.996 (active)
Cc1nc(Nc2ncc(C(=O)Nc3c(C)cccc3Cl)s2)cc(N2CCN(CCO)CC2)n1.O | 1.55 ± 0.37 | 0.307 ± 0.025 | 0.644 ± 0.041 | 0.0905 ± 0.0031 | 0.536 ± 0.063 | 0.656 ± 0.081 | 0.492 (inactive)
Cn1cnc2cc(NCc3ccc(Br)cc3)ccc21 | 0.882 ± 0.14 | 0.762 ± 0.076 | 0.984 ± 0.1 | 0.805 ± 0.045 | 1.06 ± 0.21 | 1.13 ± 0.25 | 0.984 (active)
CCOc1ccc(Nc2nc(Nc3ccc(OCC)cc3)nc(N3CCOCC3)n2)cc1 | 0.35 ± 0.02 | 1.76 ± 0.13 | 2.82 ± 0.16 | 1.14 ± 0.083 | 4.42 ± 3 | 4.93 ± 2.5 | 0.762 (active)
Cc1cnc(Nc2ccc(OCCN3CCCC3)cc2)nc1Nc1cccc(S(=O)(=O)NC(C)(C)C)c1 | 0.769 ± 0.17 | 1.81 ± 0.14 | 2.74 ± 0.12 | 0.0927 ± 0.014 | 0.0391 ± 0.0087 | 0.064 ± 0.028 | 0.0864 (inactive)
COCCCNC(=O)CSc1ccc(Cl)cc1 | 1.07 ± 0.17 | 0.974 ± 0.11 | 0.952 ± 0.13 | 0.889 ± 0.063 | 1.12 ± 0.28 | 1.1 ± 0.13 | 1 (active)
COc1ccc(-c2cc(C(F)F)nn2-c2ccc(S(N)(=O)=O)cc2)cc1F | 0.989 ± 0.29 | 0.98 ± 0.05 | 0.993 ± 0.068 | 0.935 ± 0.052 | 1.3 ± 0.24 | 1.23 ± 0.18 | 0.998 (active)
Br.O=S(=O)(c1ccc(-c2csc(Nc3ccc(Cl)cc3)n2)cc1)N1CCCC1 | 0.941 ± 0.15 | 1.04 ± 0.13 | 0.869 ± 0.069 | 0.885 ± 0.026 | 1.19 ± 0.17 | 1.48 ± 0.28 | 0.991 (active)
Cc1cc(CCC(=O)N(C)C2CN(c3ccc4nnc(C)n4n3)C2)ccc1F | 1.11 ± 0.058 | 1.1 ± 0.091 | 0.918 ± 0.046 | 1.19 ± 0.073 | 1.12 ± 0.095 | 1.11 ± 0.16 | 0.979 (active)
O=C(NCCc1cn2ccccc2n1)c1ccccc1Br | 0.964 ± 0.069 | 0.943 ± 0.12 | 1.03 ± 0.056 | 1 ± 0.048 | 1.2 ± 0.25 | 1.24 ± 0.32 | 0.975 (active)
COc1ccccc1-c1nnc(NC(=O)c2cc(C)nn2C)o1 | 1.08 ± 0.11 | 1 ± 0.079 | 1.01 ± 0.08 | 0.945 ± 0.034 | 0.965 ± 0.064 | 0.953 ± 0.17 | 0.998 (active)
CN(C)CCC=C1c2ccccc2COc2ccccc21.Cl | 0.758 ± 0.18 | 1.01 ± 0.054 | 1.06 ± 0.067 | 0.576 ± 0.031 | 1.22 ± 0.21 | 1.17 ± 0.2 | 0.978 (active)
O=C(NCC1(O)CCc2ccccc2C1)c1cccc(C(F)(F)F)c1 (centres undefined) | 0.848 ± 0.041 | 0.939 ± 0.1 | 0.957 ± 0.054 | 0.989 ± 0.045 | 1.09 ± 0.26 | 1.12 ± 0.43 | 0.994 (active)
CCN(CC)CCOC(=O)c1ccc(N)cc1Cl.Cl | 1.06 ± 0.094 | 0.971 ± 0.048 | 1.04 ± 0.038 | 0.957 ± 0.087 | 1.01 ± 0.089 | 0.897 ± 0.077 | 0.999 (active)
COc1ccc(-c2[nH]c3ccccc3c2SCCNC(=O)c2ccccc2)cc1 | 1.12 ± 0.086 | 1.19 ± 0.072 | 1.29 ± 0.11 | 0.832 ± 0.035 | 1.42 ± 0.14 | 1.17 ± 0.12 | 0.966 (active)
NC(N)=NN=Cc1ccc(OS(=O)(=O)c2ccccc2)cc1 | 0.0965 ± 0.0075 | 0.954 ± 0.048 | 1.18 ± 0.14 | 0.929 ± 0.044 | 0.93 ± 0.058 | 1.04 ± 0.13 | 0.433 (inactive)
CCOC(=O)C1=C(C)NC(C)=C(C(=O)OCC)C1c1ccc(OC)cc1OC | 1.01 ± 0.21 | 1.27 ± 0.12 | 1.16 ± 0.18 | 1.01 ± 0.033 | 1 ± 0.24 | 1.25 ± 0.24 | 1 (active)
CNCC[C@@H](Oc1ccccc1C)c1ccccc1.Cl | 0.744 ± 0.079 | 0.996 ± 0.05 | 1.26 ± 0.085 | 1.02 ± 0.11 | 0.95 ± 0.041 | 0.792 ± 0.16 | 0.958 (active)
CCCOc1ccc(-c2ccc(-c3nc(Cc4ccc(OC)c(OC)c4)no3)cc2)cc1 | 0.763 ± 0.062 | 0.972 ± 0.046 | 1.04 ± 0.097 | 0.978 ± 0.048 | 1.08 ± 0.063 | 1.12 ± 0.12 | 1.01 (active)
COc1ccc2cc(Br)ccc2c1CC(=O)O | 0.759 ± 0.06 | 0.954 ± 0.045 | 1.01 ± 0.087 | 0.918 ± 0.043 | 1.29 ± 0.076 | 1.33 ± 0.19 | 1.02 (active)
COc1ccc(-c2[nH]c(-c3ccccc3)nc2SCC(=O)NC2CCCC2)cc1 | 0.875 ± 0.061 | 1.07 ± 0.069 | 1.64 ± 0.11 | 0.892 ± 0.03 | 1.09 ± 0.095 | 1.11 ± 0.1 | 1 (active)

From the supplement of paper PMC10646978
